In the assay the target is Neurogenic locus notch homolog protein 3 (Homo sapiens) (UniProt Q9UM47). Nature of the assay: small molecules binding NOTCH3 protein – biochemical, 635/667 nm fluorescence, primary screen (AID 1096). The conditions noted are these: small-molecule microarray, 635 nm fluorescence, higher = more signal.
Chain of Neurogenic locus notch homolog protein 3 (Homo sapiens) (Q9UM47 whole entry, looked up): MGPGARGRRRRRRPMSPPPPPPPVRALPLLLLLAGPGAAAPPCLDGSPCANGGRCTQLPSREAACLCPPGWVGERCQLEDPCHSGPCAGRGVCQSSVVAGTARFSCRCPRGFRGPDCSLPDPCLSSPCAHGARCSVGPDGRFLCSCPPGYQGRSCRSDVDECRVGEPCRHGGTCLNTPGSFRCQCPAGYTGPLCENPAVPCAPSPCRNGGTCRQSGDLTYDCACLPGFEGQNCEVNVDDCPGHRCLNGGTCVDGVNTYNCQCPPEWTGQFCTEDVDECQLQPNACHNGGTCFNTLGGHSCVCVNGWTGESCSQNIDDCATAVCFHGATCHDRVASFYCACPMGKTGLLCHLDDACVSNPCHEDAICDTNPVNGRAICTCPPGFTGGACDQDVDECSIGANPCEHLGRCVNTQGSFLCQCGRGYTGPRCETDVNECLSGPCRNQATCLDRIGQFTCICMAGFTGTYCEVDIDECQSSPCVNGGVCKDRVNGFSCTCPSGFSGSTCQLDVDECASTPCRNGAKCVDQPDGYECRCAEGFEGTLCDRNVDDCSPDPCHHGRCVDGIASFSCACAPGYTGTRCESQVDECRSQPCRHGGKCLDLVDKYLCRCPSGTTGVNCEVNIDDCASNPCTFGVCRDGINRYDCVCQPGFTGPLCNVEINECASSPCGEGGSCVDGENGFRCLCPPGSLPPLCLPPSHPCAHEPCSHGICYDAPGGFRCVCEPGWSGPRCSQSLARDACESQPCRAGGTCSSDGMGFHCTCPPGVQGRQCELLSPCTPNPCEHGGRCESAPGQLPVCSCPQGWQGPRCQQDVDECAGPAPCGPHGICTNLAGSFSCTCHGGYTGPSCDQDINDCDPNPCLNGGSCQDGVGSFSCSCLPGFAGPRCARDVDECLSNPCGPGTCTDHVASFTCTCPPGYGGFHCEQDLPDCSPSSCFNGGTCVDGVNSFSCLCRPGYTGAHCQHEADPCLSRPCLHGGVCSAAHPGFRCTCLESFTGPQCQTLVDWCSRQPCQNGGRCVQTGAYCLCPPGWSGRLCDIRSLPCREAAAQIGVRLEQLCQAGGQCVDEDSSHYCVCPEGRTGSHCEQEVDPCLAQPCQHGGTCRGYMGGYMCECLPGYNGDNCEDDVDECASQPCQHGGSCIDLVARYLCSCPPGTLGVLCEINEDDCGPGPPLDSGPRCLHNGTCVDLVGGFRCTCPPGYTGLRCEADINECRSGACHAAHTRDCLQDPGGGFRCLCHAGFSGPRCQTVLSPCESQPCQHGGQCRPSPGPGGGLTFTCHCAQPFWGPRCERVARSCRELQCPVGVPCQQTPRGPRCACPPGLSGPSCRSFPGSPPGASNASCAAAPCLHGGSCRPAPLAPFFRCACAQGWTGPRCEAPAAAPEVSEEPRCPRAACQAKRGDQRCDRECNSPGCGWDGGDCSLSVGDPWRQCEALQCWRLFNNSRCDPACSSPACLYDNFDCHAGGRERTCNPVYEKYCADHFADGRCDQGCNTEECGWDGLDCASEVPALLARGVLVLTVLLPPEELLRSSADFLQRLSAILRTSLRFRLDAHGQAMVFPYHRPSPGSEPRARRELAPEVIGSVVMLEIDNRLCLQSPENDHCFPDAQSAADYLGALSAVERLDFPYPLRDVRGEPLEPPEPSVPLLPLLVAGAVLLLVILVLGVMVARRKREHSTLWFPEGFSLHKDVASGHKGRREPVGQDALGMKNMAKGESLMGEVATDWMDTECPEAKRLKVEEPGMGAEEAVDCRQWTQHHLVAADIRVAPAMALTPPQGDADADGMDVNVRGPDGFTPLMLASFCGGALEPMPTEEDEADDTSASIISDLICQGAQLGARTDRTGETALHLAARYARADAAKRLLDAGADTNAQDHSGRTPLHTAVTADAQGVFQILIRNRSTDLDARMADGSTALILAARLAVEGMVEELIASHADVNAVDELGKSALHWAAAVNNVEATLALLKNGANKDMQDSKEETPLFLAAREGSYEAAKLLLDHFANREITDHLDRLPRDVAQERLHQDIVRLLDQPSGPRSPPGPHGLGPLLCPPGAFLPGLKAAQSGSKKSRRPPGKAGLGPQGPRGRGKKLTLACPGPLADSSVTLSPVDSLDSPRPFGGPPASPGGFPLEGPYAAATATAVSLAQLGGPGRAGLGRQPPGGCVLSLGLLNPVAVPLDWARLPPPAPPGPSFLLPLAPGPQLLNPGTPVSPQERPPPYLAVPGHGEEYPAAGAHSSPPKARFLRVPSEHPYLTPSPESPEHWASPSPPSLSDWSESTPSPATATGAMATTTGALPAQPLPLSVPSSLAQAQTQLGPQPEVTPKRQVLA
Take `CC(C)CN1CCc2nc(-c3ccccc3)c3c(c2C1)CO[C@@H](C)C3`: the composite z-score came out at 1.08.

Compound `COCC#Cc1ccc([C@@H]2N[C@H](C(=O)O)CC[C@H]2C)cc1` showed a composite z-score of -0.54.

In turn, `C[C@@H](c1ccccc1)N1C(=O)[C@H]2[C@H]3[C@H](O)[C@H](O)CC(=NOC[C@@H](O)COCc4ccco4)[C@H]3CC[C@H]2C1=O` gave a composite z-score of -0.233.

Turning to `CCOC(=O)[C@H](CC(C)C)NC(=O)CCC1CC(OC(=O)NCc2ccc3c(c2)OCO3)CC2(CCCC(COC(=O)NCCc3ccc(Cl)cc3)O2)O1` (stereo partly specified), the composite z-score was 0.951.

Compound `C#CCCCON=C1C[C@@H](O)[C@@H](O)[C@@H]2[C@@H]3C(=O)N(C4CCCCC4)C(=O)[C@@H]3CC[C@@H]12` gave a composite z-score of 0.358.

Compound `CC(C)=CCCC(C)=CCON=C1C[C@@H](O)[C@@H](O)[C@@H]2[C@@H]3C(=O)N(c4cccc(Oc5ccccc5)c4)C(=O)[C@@H]3CC[C@H]12` had a composite z-score of 0.782.

As for `COc1ccc(O[C@H]2C=C[C@@H](C#Cc3ccccc3)O[C@@H]2CO)cc1`, the composite z-score was 0.402.

As to `CCCNC(=O)OC[C@H]1O[C@H](CCON=C[C@@H](NS(=O)(=O)c2ccc(C)cc2)[C@H](C)C=CCC(=O)OC)C=C[C@@H]1Oc1ccc(OC)cc1`, the composite z-score is -0.0703.

The compound `COC(=O)[C@H](C)NC(=O)CCC1CC(OC(=O)NCc2cccc3ccccc23)CC2(CCCC(COC(=O)NCCCN3CCCC3=O)O2)O1` (stereo partly specified) registered a composite z-score of 1.14.

On to `COC(=O)[C@H](C)NC(=O)CCC1CC(OC(=O)NCCc2ccc(F)cc2)CC2(CCCC(COC(=O)NCC3CCCCC3)O2)O1` (stereo partly specified), for which the composite z-score is 1.06.

In the case of `COC(=O)[C@H](C)NC(=O)CCC1CC(OC(=O)NCc2ccc3c(c2)OCO3)CC2(CCCC(COC(=O)NCCc3ccc(Cl)cc3)O2)O1` (stereo partly specified), the composite z-score is 0.67.

Take `COc1ccc(COC(=O)NN=C2C[C@@H](O)[C@@H](O)[C@@H]3[C@@H]4C(=O)N([C@@H](C)c5ccccc5)C(=O)[C@@H]4CC[C@@H]23)cc1`: the composite z-score amounted to 0.128.

On to `COc1ccc(O[C@H]2C=C[C@@H](c3ccccc3)O[C@@H]2COC(=O)CCC(C)=NOC[C@@H](O)COCc2ccco2)cc1`, for which the composite z-score is -1.74.

Compound `CCN1C(=O)[C@H]2[C@H]3[C@H](O)[C@H](O)CC(=NOCC(C)C)[C@H]3CC[C@H]2C1=O` came in with a composite z-score of 0.599.

In turn, `CC(=O)OC[C@H]1O[C@H](C#CCC2CCCCC2)C=C[C@@H]1OC(C)=O` returned a composite z-score of 0.568.

Consider `CCN1C(=O)[C@H]2[C@H]3[C@H](O)[C@H](O)CC(=NOC[C@@H](O)[C@H]4O[C@@H]5OC(C)(C)O[C@@H]5[C@H]4O)[C@@H]3CC[C@H]2C1=O`, for which the composite z-score was -0.124.

In turn, `C[C@@H]1CC[C@@H](C(=O)O)N[C@H]1c1cccc(N2CCOCC2)c1` registered a composite z-score of 0.597.

Turning to `CCOC(=O)NN=C1C[C@@H](O)[C@@H](O)[C@@H]2[C@@H]3C(=O)N(c4ccc(F)cc4F)C(=O)[C@@H]3CC[C@H]12`, the composite z-score came out at 0.625.

For the compound `CCC1=NOC(CCC2CC(OC(=O)NCc3cccc4c3OCO4)CC3(CCCC(COC(=O)NCCc4ccc(Cl)cc4)O3)O2)C1` (stereo unspecified), the composite z-score is -0.165.

As to `CCOC(=O)CCN1C(=O)[C@H]2[C@H]3[C@H](O)[C@H](O)CC(=NO[C@@H]4O[C@H](CO)[C@@H](O)[C@H](O)[C@H]4O)[C@@H]3CC[C@H]2C1=O`, the composite z-score was 1.09.

Regarding `CCOC(=O)[C@H](CC(C)C)NC(=O)CCC1CC(OC(=O)NCc2ccc3c(c2)OCO3)CC2(CCCC(COC(=O)NCc3ccccc3)O2)O1` (stereo partly specified), the composite z-score came to 0.845.

`CC(C)C(=O)N[C@H]1CCCN1C(=O)C=Cc1ccccc1` yielded a composite z-score of 0.826.

The compound `COC(=O)[C@H](C)NC(=O)CCC1CC(OC(=O)NCc2cccc3ccccc23)CC2(CCCC(COC(=O)NCc3ccccc3)O2)O1` (stereo partly specified) had a composite z-score of 1.09.

In turn, `CCOC(=O)[C@H](CC(C)C)NC(=O)CCC1CC(OC(=O)NCCc2ccc(F)cc2)CC2(CCCC(COC(=O)NCc3cccc4ccccc34)O2)O1` (stereo partly specified) returned a composite z-score of -0.773.

For `COC(=O)CC=C[C@@H](C)[C@@H](C=NOC(C)CN1CCCCc2nc(C)c(C)cc21)OC` (stereo partly specified), the composite z-score was determined as 0.234.

In the case of `CCN1C(=O)[C@H]2[C@H]3[C@H](O)[C@H](O)CC(=NOC[C@@H](O)COCc4ccco4)[C@H]3CC[C@H]2C1=O`, the composite z-score was 0.0738.

For `COCCNC(=O)OCC1CCCC2(CC(OC(=O)NCc3cccc4ccccc34)CC(CCC(=O)N[C@@H](C)C(=O)OC)O2)O1` (stereo partly specified), the composite z-score came to 1.05.

Turning to `CC(=O)OC[C@H]1O[C@@H](ON=C(C)CCN2CCCCc3nc(C)c(C)cc32)[C@H](OC(C)=O)[C@@H](OC(C)=O)[C@@H]1OC(C)=O`, the composite z-score was found to be 0.927.

For `O=C1C=C[C@@H](O)[C@@H]2[C@@H]3C(=O)N(c4cccc(Oc5ccccc5)c4)C(=O)[C@@H]3CC[C@@H]12`, the composite z-score was 0.477.

Turning to `CCOC(=O)[C@H](CC(C)C)NC(=O)CCC1CC(OC(=O)NCCc2ccc(F)cc2)CC2(CCCC(COC(=O)NCCOC)O2)O1` (stereo partly specified), the composite z-score is 0.998.

`CCN1C(=O)[C@H]2[C@H]3[C@H](O)[C@H](O)CC(=NOC(C)CN4CCCc5nc(C)c(C)cc54)[C@@H]3CC[C@H]2C1=O` (stereo partly specified) displayed a composite z-score of 0.597.

On to `CC(C)=CCCC(C)=CCON=C1[C@H]2CCn3c(=O)n(-c4ccccc4)c(=O)n3[C@H]2[C@H](O)[C@@H]2O[C@H]12`, for which the composite z-score turned out to be 1.07.

`O=C1C=C[C@@H](O)[C@@H]2[C@@H]3C(=O)N(Cc4ccccc4)C(=O)[C@@H]3CC[C@@H]12` returned a composite z-score of 0.798.

Regarding `CCCCOC(OCCCC)C(O)CSc1ccc2ccccc2c1` (stereo unspecified), the composite z-score was found to be 0.776.

Compound `CC[C@@H](c1ccccc1)n1c(=O)n2n(c1=O)[C@H]1[C@H](O)[C@@H]3O[C@@H]3C(=NOCc3ccccc3)[C@H]1CC2` yielded a composite z-score of 0.81.

Turning to `CC(CCN1CCCc2nc(C)c(C)cc21)=NOC[C@@H](C)[C@H](OCc1ccccc1)C(C)C`, the composite z-score is -0.763.

Source of the values: PubChem BioAssay.
